Data reported in PubChem BioAssay AID1209 (Sanford-Burnham Center for Chemical Genomics, 2008).
Hit rate of the full screen: of about 190,000 compounds, about 810 (0.43%) were called active. Rule as the data show it: active = inhibition above about 50%; inactive = the rest. Shown is part of a subset that was picked to be rich in actives.

Each compound was assayed against Mannose-6-phosphate isomerase (Homo sapiens) (UniProt P34949) (assay: inhibitors of human PMI, primary screen, biochemical, fluorescence intensity, coupled assay (AID 1209;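 also: plate controls were DMSO vehicle for no effect and wells lacking substrate for full effect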)). Details: purified PMI enzyme, at 20 µM, stronger effect = higher value.
Chain of Mannose-6-phosphate isomerase (Homo sapiens) (P34949 whole entry, looked up): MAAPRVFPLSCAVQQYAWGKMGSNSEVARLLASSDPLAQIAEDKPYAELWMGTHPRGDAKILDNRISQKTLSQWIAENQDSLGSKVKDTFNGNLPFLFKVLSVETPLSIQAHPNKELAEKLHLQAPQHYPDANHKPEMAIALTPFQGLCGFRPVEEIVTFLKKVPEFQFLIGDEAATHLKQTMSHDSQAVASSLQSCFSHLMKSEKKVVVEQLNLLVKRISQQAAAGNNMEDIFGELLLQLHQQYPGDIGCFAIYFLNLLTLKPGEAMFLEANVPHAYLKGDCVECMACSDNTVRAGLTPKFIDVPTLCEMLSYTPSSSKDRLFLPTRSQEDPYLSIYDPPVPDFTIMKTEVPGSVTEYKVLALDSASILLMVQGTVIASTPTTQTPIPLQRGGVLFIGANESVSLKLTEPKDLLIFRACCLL

Structure (SMILES) | inhibition
S=C(Nc1ccc2cn[nH]c2c1)Nc1ccc(Cl)cc1Cl | 55.6% (active)
COc1cc(CNc2ccc(N3CCOCC3)cc2)cc(Br)c1OC | -0.4% (inactive)
O=C(/C=C/NNC(=O)c1ccc(Cl)cc1)c1ccccc1 | -4.1% (inactive)
CN1C(=O)/C(=C/c2ccc(-c3ccccc3[N+](=O)[O-])o2)SC1=Nc1ccc(Cl)c(C(=O)O)c1 | 3% (inactive)
CCOc1cc2c(C#N)c(N3CCCCC3)nc(N)c2c(N)n1 | 62.4% (active)
CCNc1nc(NCC)nc(N/N=C/c2ccc(N(C)C)cc2)n1 | -12.9% (inactive)
O=C(/C=C/Sc1ncn[nH]1)c1ccc(Cl)cc1 | 50.3% (active)
Cc1ccc(SCc2ccc(C(=O)NCc3ccncc3)cc2)cc1 | 0.9% (inactive)
O=[N+]([O-])c1cc(S(=O)(=O)N2CCCC2)ccc1NCCc1ccccc1 | 4.4% (inactive)
Cc1nc2cc(NC(=O)N3CCCCC3)ccc2n1C | 16.1% (inactive)
Cc1sc2nc(CSc3ccccc3)nc(N3CCC(C(N)=O)CC3)c2c1C | 13.3% (inactive)
Nc1c(C(=O)N2CCCC2)sc2nc3c(cc12)CCCCCC3 | 95% (active)
NC1=NC(=Nc2ccc(Cl)cc2)c2ccccc21 | -3.6% (inactive)
Cc1nc2cc3c(cc2c(C)c1C(=O)OC(C)C)OCO3 | -5.2% (inactive)
COc1ccc(NS(=O)(=O)c2ccc(N3CCOCC3)c(NC(=O)c3ccccc3Cl)c2)cc1 | -2.5% (inactive)
Cc1cc(C)c(S(=O)(=O)/N=C2/C=C(Sc3ncn[nH]3)C(=O)c3ccccc32)cc1C | 98.1% (active)
COCc1cc(C)nc(N2CCNCC2)c1C#N | -0.4% (inactive)
COc1ccc(/C=N/NC(=O)CCN2CCN(c3ccccc3)CC2)c(OC)c1OC | -3.2% (inactive)
COc1c(Cl)cnn(-c2ccc(Cl)c(Cl)c2)c1=O | -2.9% (inactive)
Nc1ccc(-c2ccc(N)c([N+](=O)[O-])c2)cc1[N+](=O)[O-] | -6.5% (inactive)
COc1ccccc1NC(=S)N1CCC(C(=O)c2ccc(F)cc2)CC1 | 1.3% (inactive)
COc1cc(C(=O)O)nc2ccccc12 | 26.7% (inactive)
O=c1[nH]c2ccc(N=Cc3c(O)ccc4cc(Br)ccc34)cc2[nH]1 | 64.6% (active)
CC(C)(C)c1nc(SCC(=O)N2CC(=O)Nc3ccccc32)c2ccccc2n1 | 3.4% (inactive)

Structure (SMILES) | inhibition
COc1ccc(/C=N/Nc2cc(N(C)C)nc(N(C)C)n2)cc1 | 61.2% (active)
COc1ccc(NC(=O)/C=C/c2ccc(OC)c(OC)c2)cn1 | -4.6% (inactive)
O=C1/C(=C/c2cccnc2)SC(=NCc2ccccc2)N1Cc1ccccc1 | 7.3% (inactive)
O=C(Nc1cccc(C(=O)N2CCOCC2)c1)NC1CCCCC1 | 8.1% (inactive)
Cc1cc(N2CCOCC2)nc2ccc(NC(=O)C3CCC(C)CC3)cc12 (stereo not given) | -6% (inactive)
Fc1ccc(NC(=S)Nc2nccs2)cc1 | 2.2% (inactive)
COc1cc(OC)c(C2CC(=O)N3CN(C)CSC3=C2C#N)cc1OC (stereo not given) | 59.9% (active)
C/C(=C\C(=O)c1cccnc1)Nc1ccc(O)cc1 | 42.8% (inactive)
O=C(NCc1ccc2c(c1)OCO2)c1cc(-c2ccccc2)on1 | 15.7% (inactive)
CCN(CC)CCCOC(=O)C1(c2ccccc2)CCCC1 | -3.2% (inactive)
O=C(Nc1nc(-c2cccs2)cs1)c1cc2ccccc2oc1=O | -3.3% (inactive)
O=c1[nH]c(CSc2nnc(COc3ccccc3)n2-c2ccccc2)nc2ccccc12 | -3.6% (inactive)
CC1(C)CNc2cc(N)ccc2S1 | 82.8% (active)
CCOc1cc(NC(=S)NCCCOC)c(OCC)cc1NC(=O)c1cccs1 | 17.4% (inactive)
Cc1cccc(-n2ccnc2SCC(=O)N2CCCc3ccccc32)c1C | 5.4% (inactive)
CCN1C(=O)/C(=C2\SC(=S)N(c3c(C)n(C)n(-c4ccccc4)c3=O)C2=O)c2ccccc21 | 14.5% (inactive)
CCOc1cc(/C=C2\C(=O)N(c3ccc(C(N)=O)cc3)N=C2C)ccc1OC(=O)c1cccs1 | 59.8% (active)
Cc1cc(SCC(=O)N/N=C/c2ccc(O)c(O)c2)c(C)cc1Br | 18% (inactive)
CC(C)(O)C1Cc2cc(/C=C/C(=O)O)c(O)cc2O1 (stereo not given) | 94.4% (active)
Cc1ccc2c(C(=O)CN3CCN(c4ccccc4)CC3)c(C)[nH]c2c1 | -4.7% (inactive)
Cc1cc2c(cc1C)N(C(=O)CSc1nncn1C)C(C)(C)c1ssc(=S)c1-2 | 10.4% (inactive)
Cc1ccc(C(=O)CSc2ncn[nH]2)cc1 | -6.3% (inactive)
O=C(NCc1ccccn1)Nc1cccc(NC(=O)NCc2ccccn2)c1 | 14.5% (inactive)
COc1ccc(NS(=O)(=O)c2cc(NC(=O)c3ccc(F)cc3)ccc2OC)cc1 | 14.1% (inactive)

Structure (SMILES) | inhibition
c1cc2c3c(cccc3c1)C(N1CCCCC1)=N2 | 33.9% (inactive)
O=C(Nc1ccc([N+](=O)[O-])cc1)Nc1ccc(N2CCOCC2)c2nonc12 | 34.2% (inactive)
COc1ccc(NC(C)=O)cc1NC(C)C(=O)Nc1ccc(F)c(F)c1F (stereo not given) | 13.6% (inactive)
O=C(N/N=C/c1ccc(N2CCOCC2)o1)c1cccc([N+](=O)[O-])c1 | 79% (active)
O=C(CSc1n[nH]c(-c2cccs2)n1)N1CCN(S(=O)(=O)c2ccccc2)CC1 | 8.5% (inactive)
Cn1nnnc1SCc1ccc(C(=O)Nc2ccccc2F)cc1 | 9% (inactive)
COCCN=c1scc(-c2ccco2)n1/N=C/c1ccc(O)c(O)c1O | 69.7% (active)
O=C(c1ccc(F)cc1)c1c[nH]c(C(=O)NCCCN2CCOCC2)c1 | 4.5% (inactive)
CCc1ccc(CN(C)C(=O)c2cc(COc3c(F)cccc3F)on2)cc1 | 18.2% (inactive)
COc1ccc(C(C(=O)NC2CCCC2)N(Cc2cccs2)C(=O)c2ccn[nH]2)cc1OC (stereo not given) | 11.2% (inactive)
CCC(c1c(C)n(C)n(-c2ccccc2)c1=O)c1c(C)n(C)n(-c2ccccc2)c1=O | -4.4% (inactive)
Cc1ccc(CNC(=O)Cc2csc(Nc3nc(=S)[nH]c4ccccc34)n2)cc1 | -1.8% (inactive)
CCOC(=O)c1sc(NC(=O)CSc2n[nH]c(-c3ccc(Cl)cc3Cl)n2)c(C#N)c1C | 25.2% (inactive)
COc1ccc(C(=O)NC(C)c2ccccc2)cc1Br (stereo not given) | 3.2% (inactive)
O=C(Nc1cccn(Cc2cccc(F)c2)c1=O)NC1CCCCC1 | 14.9% (inactive)
O=c1cc(CN2CCOCC2)c2c(ccc3ccccc32)o1 | 1.2% (inactive)
N#CCCn1cc(C(=O)O)c(-c2cc3ccccc3o2)n1 | -2.3% (inactive)
CCC[n+]1c(C)sc2c(OC)ccc(OC)c21 | 3.5% (inactive)
CC(=O)Nc1ccc(S(=O)(=O)N2CCN(C(=O)c3cccnc3)CC2)cc1 | 17.8% (inactive)
O=C(O)c1ccc(NC2=C/C(=N/S(=O)(=O)c3ccccc3)c3ccccc3C2=O)cc1 | -68.7% (inactive)
CC(=O)n1cc(Nc2ccc([N+](=O)[O-])cc2)c2ccccc21 | -30.8% (inactive)
CCOC(=O)C1CCCN(C(=O)Cn2nc(Cc3cccnc3)c3ccccc3c2=O)C1 (stereo not given) | 5.7% (inactive)
